Reference: PubChem BioAssay (NCATS)
Values joined by “and” are separate entries in the source; they are usually repeats but may differ in a detail not shown here. Equal entries are not always repeated. Inconclusive results are not listed. Entries that show only a call come without a potency. Active and inactive are the calls of the source. The call rests on the fitted dose curve; in most records, active means well fitted inhibition curve with a large enough effect; inconclusive means small, poorly fitted or top-dose-only effect; inactive means no such curve, though single readings can be large or run the other way.

Target: Cytochrome P450 2C19 (Homo sapiens) (UniProt P33261)
Assay: qHTS Assay for Inhibitors and Substrates of Cytochrome P450 2C19 (AID 899); further: nearly all actives have a fitted effect of over 60% in size
Settings: recombinant CYP2C19, luciferin-H EGE luminescence; series mostly up to 11.4 µM
Experimental: NIH Molecular Libraries Screening Centers Network [MLSCN]
NIH Chemical Genomics Center [NCGC]
The P450 gene superfamily is involved in the metabolism and clearance of xenobiotics. This assay used human CYP2C19 to measure the hydroxylation of ethylene glycol ester of 6' deoxyluciferin (Luciferin-H EGE; […]) to luciferin. The luciferin is then measured by luminescence after the addition of a luciferase detection reagent. Luciferin-H EGE concentration in the assay was equal to its KM for CYP2C19. Inhibitors and some substrates limit the production of luciferin, and decrease measured luminescence.
NCGC Assay Protocol Summary:
Two uL of enzyme and substrate mix (final concentrations: 5nM CYP2C19, 10uM Luciferin-H EGE, 50mM KPO4) were dispensed into a white, solid bottom 1536-well microtiter plate. 23nL of compound was transferred by a pin tool. The plate was incubated at 37C for 10 min. Two uL of an NADPH regeneration solution (Promega supplied reagent) was dispensed and the reaction was allowed to continue for 60 min at 37C. Then the reaction was stopped by reconstituted luciferin detection buffer. After another 20 min of incubation the plate was read on the ViewLux (Perkin Elmer) at 60 sec exposure and 2x2 binning. This protocol was carried out with Promega-Glo reagents and further information can be found at http://www.promega.com/tbs/tb325/tb325.pdf. Data were normalized to the to AC100 inhibition (57uM ketoconazole).
Keywords: P450, CYP2C19, Luciferase, MLSMR, MLSCN, NIH Roadmap, qHTS, NCGC
Potency means the concentration at half of the fitted maximal effect.

Sequence of Cytochrome P450 2C19 (Homo sapiens) (P33261 whole entry, looked up): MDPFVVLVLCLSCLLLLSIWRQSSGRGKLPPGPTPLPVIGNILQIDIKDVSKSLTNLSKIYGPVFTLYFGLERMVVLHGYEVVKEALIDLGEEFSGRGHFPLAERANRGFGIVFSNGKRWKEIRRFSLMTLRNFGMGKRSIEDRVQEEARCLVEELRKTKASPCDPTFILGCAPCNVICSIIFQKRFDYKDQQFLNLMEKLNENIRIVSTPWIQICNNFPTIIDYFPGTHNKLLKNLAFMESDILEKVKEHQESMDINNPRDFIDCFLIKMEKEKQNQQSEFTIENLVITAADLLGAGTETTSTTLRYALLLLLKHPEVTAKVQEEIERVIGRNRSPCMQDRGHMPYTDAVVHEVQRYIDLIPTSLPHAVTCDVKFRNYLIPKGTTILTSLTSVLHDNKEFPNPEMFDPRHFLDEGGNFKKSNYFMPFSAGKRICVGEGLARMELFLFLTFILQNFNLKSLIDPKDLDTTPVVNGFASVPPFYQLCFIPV

SMILES | Potency
CCCCC1CN2C(CCC(C)C2c2ccc(Br)cc2)C(=O)O1 (stereo not given) | 1.26 µM (active)
CC1(C)OC(C(O)(c2cc(C(F)(F)F)cc(C(F)(F)F)c2)c2cc(C(F)(F)F)cc(C(F)(F)F)c2)C(C(O)(c2cc(C(F)(F)F)cc(C(F)(F)F)c2)c2cc(C(F)(F)F)cc(C(F)(F)F)c2)O1 (stereo not given) | inactive
CC(=O)OCC1OC(C#CCCCc2ccccc2)C=CC1OC(C)=O (stereo not given) | inactive
CCCCCCC1=Cc2cc(OC)c(OC)cc2C(C2(C(=O)OCC)CCCC2=O)O1 (stereo not given) | inactive
CC(=O)OCC1OC(C#Cc2ccccc2Cl)C=CC1OC(C)=O (stereo not given) | 3.16 µM (active)
CCCCC#CC1C=CC(Oc2ccc(OC)cc2)C(CO)O1 (stereo not given) | 2 µM (active)
CCOC(=O)OCC1OC(c2ccccc2)C=CC1Oc1ccc2oc(=O)cc(C)c2c1 (stereo not given) | inactive
COC(=O)NC(/C=C/c1ccco1)[C@@]1(C(=O)OC)CCCC1=O (stereo not given in full) | inactive
C=CCc1cccc(C2C(C)CCC3C(=O)N4C(Cc5c([nH]c6ccccc56)C4c4cc(OC)c(OC)c(OC)c4)C(=O)N32)c1 (stereo not given) | inactive
C=C(C)C(O)/C=C/CCCCCCC (stereo not given) | inactive
COc1ccc(O[C@H]2C=C[C@@H](c3ccccc3)O[C@H]2COC(=O)CC/C(C)=N\O[C@@H](C)c2cn([C@H]3COC[C@H]3O)nn2)cc1 | 2.51 µM (active)
CN(C)c1cccc(OC2C=CC(C#Cc3ccccc3)OC2CO)c1 (stereo not given) | 3.98 µM (active)
CCOC(=O)OCC1OC(C#Cc2ccccc2)C=CC1Oc1cccc(N(C)C)c1 (stereo not given) | 1.58 µM (active)
COc1ccc(C#CC2C=CC(OC(C)=O)C(COC(C)=O)O2)cc1 (stereo not given) | inactive
OCC1OC(c2ccc3c(c2)OCO3)C=CC1Oc1cc(Cl)cc(Cl)c1 (stereo not given) | 0.0794 µM (active)
CO[C@@H]1COC(=O)[C@@H](CCSC)NC(=O)C/C=C\[C@@H](C)COC(=O)[C@H](C)NC(=O)C/C=C\[C@H]1C | inactive
CC(C)CCN1CCc2nc(-c3ccccc3)c3c(c2C1)COC(C)C3 (stereo not given) | inactive
COC(=O)NC(c1cccc(F)c1)C(C(C)=O)C(=O)OC (stereo not given) | inactive
O=C1C2Cc3c([nH]c4ccccc34)C(c3ccccc3)N2C(=O)C2Cc3c([nH]c4ccccc34)C(c3ccccc3)N12 (stereo not given) | inactive
COC(=O)CC1=COC(O)C2C(CO)=CC[C@@H]12 (stereo not given in full) | inactive

SMILES | Potency
C[C@H](CO)NC(=O)[C@H](C)[C@H]1C[C@]1(C)[C@H](NC(=O)OCc1ccccc1)c1ccccc1 | 0.631 µM (active)
CC12C=C(/C=C/CCc3ccco3)C(C)(C1)C(CCc1ccco1)CC2=O (stereo not given) | inactive
CC(=O)Nc1ccc(C2NC(C(=O)O)CCC2C)cc1 (stereo not given) | inactive
COC(=O)C1=C(C)N(Cc2ccccc2)[C@]23O[C@](C(=O)OC)(C(=O)N2C1c1ccccc1)C1C(=O)N(c2ccccc2)C(=O)C13 (stereo not given in full) | inactive
COc1ccc(O[C@H]2C=C[C@@H](c3ccccc3)O[C@H]2COC(=O)CC/C(C)=N\O[C@@H](C)CN2CCCCc3nc(C)c(C)cc32)cc1 | 5.01 µM (active)
C[C@@H]1OC2C3=C(C(=O)[C@H]4O[C@@H]4[C@H]3O)[C@@H]1[C@H]1[C@H](C)OC=C3[C@H](O)[C@H]4O[C@H]4/C(=N\OCc4ccccc4)[C@@]321 | inactive
CC(=O)OCC1OC(c2ccc3c(c2)OCO3)C=CC1OC(C)=O (stereo not given) | 0.316 µM (active)
Cc1ccc(S(=O)(=O)N[C@H]2COC(=O)[C@@H](Cc3ccccc3)NC(=O)[C@@H](C)COC(=O)C/C=C\[C@@H]2C)cc1 | inactive
COc1ccc(/C=C/NC(=O)c2ccc(OC)cc2)cc1 | inactive
COC(c1ccccc1)C(C)C(OC)C(C)C(OC)C(C)C(C)=O (stereo not given) | inactive
Cc1ccc(C#CC2C=CC(Oc3ccc4c(c3)OCO4)C(CO)O2)c(C)c1 (stereo not given) | inactive
CCOP(=O)(CC(C(C)=O)C(O)c1ccccc1)OCC (stereo not given) | inactive
CC1CCC2C(=O)N3C(CCC(C)[C@@H]3c3cccc(N4CCOCC4)c3)C(=O)N2C1c1cccc(N2CCOCC2)c1 (stereo not given in full) | inactive
COC(=O)NC(c1cccc(C)c1)[C@@]1(C(=O)OC)CCCC1=O (stereo not given in full) | inactive
COc1ccc(OC2C(O)COC2/C=C/C#Cc2ccccc2)cc1 (stereo not given) | inactive
C=COCC1CN2C(CCC(C)C2c2ccc(Br)cc2)C(=O)O1 (stereo not given) | 316 nM (active) and 79.4 nM (active)
COc1ccc(OC2C(O)COC2/C=C/c2ccccc2)cc1 (stereo not given) | 2 µM (active)
C=C(C)C(O)/C=C/c1ccc(Br)cc1 (stereo not given) | 0.02 µM (active)
CCC(=O)CC(NC(=O)OC)c1ccc(F)cc1 (stereo not given) | inactive
CC1CCC2C(=O)OC(CO)CN2C1c1ccc(Br)cc1 (stereo not given) | 0.158 µM (active)
